# Data from PubChem BioAssay (NCATS).
# Values joined by “and” are separate entries in the source; they are usually repeats but may differ in a detail not shown here. Equal values may be shown once. Values without a mark were called inactive. Inconclusive results are not listed. Active and inactive are the calls of the source. Unless noted, calls come from the whole dose curve; as a rule, active = well fitted curve in the direction sought with a large enough effect; inconclusive = small, poorly fitted or top-dose-only effect, or another doubt; inactive = no such curve, though single readings can be large; an effect the other way counts as inactive or inconclusive. Peptide text beside a SMILES is read from it.
# What was measured:
# [1] = Drug repurposing screens with cells derived from glioblastoma tumor samples (AID 1345199); settings: GBM patient neurospheres viability, ATP luminescence, 48 h; note: nearly all actives have a fitted effect of over 40% in size; note: potency is the fitted concentration of half-maximal effect; for activity, negative = cell killing: % is set by controls: 0 for no effect and ±100 for the full control effect
# Method in brief: (§1)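 Four patient lines of CD133+ GBM neurospheres were screened at several concentrations; hits were retested in those lines plus three slower-growing GBM lines, using 48-hour treatment and ATP-based viability.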
# astro = control astrocytes; test: as above; settings: viability, ATP luminescence, 48 h; series mostly up to 45.9 µM
# Method in brief: as §1
# [2] = biological target: Nuclear receptor subfamily 1 group I member 2 (Rattus norvegicus) (UniProt Q9R1A7); test: qHTS assay for small molecule activators of the rat pregnane X receptor (rPXR) signaling pathway (AID 651751; call rule not given here; note: 0% is about no effect); settings: rPXR reporter cells, luciferase (One-Glo), 24 h
# [3] = qHTS assay for small molecule activators of the human pregnane X receptor (PXR) signaling pathway (AID 720659; call rule not given here; note: 0% is about no effect); settings: DPX-2 HepG2 CYP3A4-luciferase, 24 h; series mostly up to 92.3 µM
# [4] = qHTS assay to identify inhibitors of the type 1 interferon - major histocompatibility complex class I in skeletal muscle: Counter screen cell viability and HiBit confirmation (AID 1347412); settings: iHSKM muscle cells + IFN-b, HiBiT or CellTiter-Glo, 24 h; for activity change, negative = inhibition: at 45.9 µM (top of the series); note: potency is the fitted concentration of half-maximal effect; for activity change, negative = inhibition: % is set by controls: 0 for no effect and ±100 for the full control effect; for all read-outs here: nearly all actives have a fitted effect of over 60% in size
# Method in brief: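 Duplicate plates, pinned identically: one read for HiBiT-tagged endogenous HLA-B luminescence, the other for ATP-content viability via CellTiter Glo. Cells were genome-engineered human myoblasts given 4 ng/ml IFN-b; compounds 12-pt, 1:3 from 46 uM final; 24 hr exposure.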
# [5] = at 45.9 µM (top of the series), tumour line B
# [6] = at 45.9 µM (top of the series), tumour line D
# [7] = at 46.1 µM (top of the series), tumour line C
# Nuclear receptor subfamily 1 group I member 2 (Rattus norvegicus), sequence (Q9R1A7 whole entry, looked up): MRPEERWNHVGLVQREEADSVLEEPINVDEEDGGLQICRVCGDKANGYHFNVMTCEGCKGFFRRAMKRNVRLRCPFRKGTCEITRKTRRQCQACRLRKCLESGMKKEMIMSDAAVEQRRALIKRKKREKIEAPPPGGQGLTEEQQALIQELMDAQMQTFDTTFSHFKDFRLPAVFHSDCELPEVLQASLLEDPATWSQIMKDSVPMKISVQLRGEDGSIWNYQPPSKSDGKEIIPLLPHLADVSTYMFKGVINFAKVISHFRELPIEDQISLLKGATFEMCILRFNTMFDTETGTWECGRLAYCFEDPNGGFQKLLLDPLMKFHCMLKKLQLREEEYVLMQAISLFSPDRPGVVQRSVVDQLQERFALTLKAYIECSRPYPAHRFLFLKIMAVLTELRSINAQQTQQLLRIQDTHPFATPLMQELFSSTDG
smiles,measurement,setting,value
O=C(NCCO[N+](=O)[O-])c1cccnc1,"activity, negative = cell killing",[1]; [5],-0.47%
same,"activity, negative = cell killing",[1]; [6],-18.1%
same,"activity, negative = cell killing",[1]; [7],-10.1%
same,Potency,astro,inactive
CNC[C@@H](O)[C@@H](O)[C@H](O)[C@H](O)CO,"activity, negative = cell killing",[1]; [5],0.477%
same,"activity, negative = cell killing",[1]; [6],-17.4%
same,"activity, negative = cell killing",[1]; [7],-4.13%
same,Potency,astro,inactive
CC1=C(C(=O)O)N2C(=O)[C@@H](NC(=O)[C@H](N)C3=CCC=CC3)[C@H]2SC1,"activity, negative = cell killing",[1]; [5],-8.4%
same,"activity, negative = cell killing",[1]; [6],-14.2%
same,"activity, negative = cell killing",[1]; [7],-3.66%
same,Potency,astro,inactive
N[C@@H](Cc1cc(I)c(Oc2cc(I)c(O)c(I)c2)c(I)c1)C(=O)O,"activity, negative = cell killing",[1]; [5],-5.58%
same,"activity, negative = cell killing",[1]; [6],-1.99%
same,"activity, negative = cell killing",[1]; [7],-6.06%
same,max response,[2],4.68%
Cc1c(OCC(F)(F)F)ccnc1CS(=O)c1nc2ccccc2[nH]1 (stereo not given),"activity, negative = cell killing",[1]; [5],-26%
same,Potency,[1]; tumour line A,10 µM (active)
same,Potency,astro,inactive
NS(=O)(=O)c1cc(C(=O)O)c(NCc2ccco2)cc1Cl,"activity, negative = cell killing",[1]; [5],-8.22%
same,"activity, negative = cell killing",[1]; [6],-18.4%
same,"activity, negative = cell killing",[1]; [7],5.25%
same,Potency,astro,inactive
same,max response,[2],7.06% and 0.0174%
same,outcome,[3],inactive
COCCCOc1ccnc(CS(=O)c2nc3ccccc3[nH]2)c1C (stereo not given),Potency,astro,22.4 µM (active)
COc1c2occc2cc2ccc(=O)oc12,"activity, negative = cell killing",[1]; [5],-22.6%
same,"activity, negative = cell killing",[1]; [6],-10.6%
same,"activity, negative = cell killing",[1]; [7],-21.4%
same,Potency,astro,inactive
same,max response,[2],0.0225% and 5.31%
CCCOc1ccc2nc(NC(=O)OC)[nH]c2c1,"activity change, negative = inhibition",[4]; Viability,-24.3%
CCN(CC)C(=S)SSC(=S)N(CC)CC,Potency,astro,63.1 µM (active)
same,max response,[2],-4.1%
Clc1ccc(C(Cn2ccnc2)OCc2ccc(Sc3ccccc3)cc2)c(Cl)c1 (stereo not given),"activity change, negative = inhibition",[4]; HiBiT,-10.3%
same,"activity change, negative = inhibition",[4]; Viability,-8.18%
CCOC(=O)c1c(C)n(C)c2ccc(O)cc12,"activity, negative = cell killing",[1]; [5],-14.1%
same,"activity, negative = cell killing",[1]; [6],-23.4%
same,Potency,astro,inactive
CC(C)C[C@H](NC(=O)[C@H](Cc1ccccc1)NC(=O)c1cnccn1)B(O)O,Potency,astro,501 nM (active) and 316 nM (active)
same,Potency,[4]; HiBiT,0.0313 µM (active)
O=c1oc2cc(O)ccc2s1,"activity, negative = cell killing",[1]; [5],-24%
same,Potency,[1]; tumour line C,23.1 µM (active)
same,Potency,astro,inactive
COc1cc(Nc2c(C#N)cnc3cc(OCCCN4CCN(C)CC4)c(OC)cc23)c(Cl)cc1Cl,Potency,[4]; HiBiT,11.1 µM (active)
same,Potency,[4]; Viability,24.9 µM (active)
CCCc1cc(=O)[nH]c(=S)[nH]1,"activity, negative = cell killing",[1]; [5],-8.42%
same,"activity, negative = cell killing",[1]; [6],-9.52%
same,"activity, negative = cell killing",[1]; [7],-10.7%
same,Potency,astro,inactive
same,max response,[2],-3.12% and -0.189%
same,outcome,[3],inactive
COC(=O)[C@H](Cc1ccccc1)NC(=O)[C@@H](N)CC(=O)O (H-Asp-Phe-OMe),"activity, negative = cell killing",[1]; [5],-10.7% and -0.538%
same,"activity, negative = cell killing",[1]; [6],-6.33% and -21.9%
same,"activity, negative = cell killing",[1]; [7],-19.7% and -4.06%
same,Potency,astro,inactive
same,max response,[2],-0.463% and 3.11%
CN(C)c1ccc2nc3ccc(=[N+](C)C)cc-3sc2c1,Potency,astro,5.01 µM (active)
same,Potency,[4]; Viability,15.7 µM (active)
same,outcome,[3],inactive
CC1=C(C)C(=O)C(C(CCCCCC(=O)O)c2ccccc2)=C(C)C1=O (stereo not given),"activity, negative = cell killing",[1]; [5],-10.7%
same,"activity, negative = cell killing",[1]; [6],17%
same,Potency,astro,inactive
Nc1nc(Cl)nc2c1ncn2[C@H]1C[C@H](O)[C@@H](CO)O1,max response,[2],-12.9%
CC1(C)CCC(C)(C)c2cc(NC(=O)c3ccc(C(=O)O)cc3)ccc21,"activity, negative = cell killing",[1]; [5],-10.2%
same,"activity, negative = cell killing",[1]; [6],-17.2%
same,"activity, negative = cell killing","[1]; at 46 µM (top of the series), tumour line A",-36.1%
same,"activity change, negative = inhibition",[4]; HiBiT,1.95%
same,"activity change, negative = inhibition",[4]; Viability,-0.914%
Cc1cccc(CN2CCN(C(c3ccccc3)c3ccc(Cl)cc3)CC2)c1 (stereo not given),"activity, negative = cell killing","[1]; at 20 µM (top of the series), tumour line C",-7.92%
same,Potency,[1]; tumour line A,5.62 µM (active)
same,Potency,astro,inactive
O=Nc1c(-c2c(O)[nH]c3cc(Br)ccc23)[nH]c2ccccc12,Potency,[4]; HiBiT,22.2 µM (active)
CCN(CC)CCOc1ccc(Nc2ncc3cc(-c4c(Cl)cccc4Cl)c(=O)n(C)c3n2)cc1,Potency,[4]; HiBiT,557 nM (active) and 883 nM (active)
same,Potency,[4]; Viability,12.5 µM (active) and 2.79 µM (active)
O=c1c(O)c(-c2ccc(O)cc2O)oc2cc(O)cc(O)c12,max response,[2],-2.11%
S=c1nc[nH]c2nc[nH]c12,"activity, negative = cell killing",[1]; [7],-28%
same,Potency,[1]; tumour line A,5.01 µM (active)
same,Potency,astro,inactive
CC(=O)N1CCN(c2ccc(OC[C@H]3CO[C@](Cn4ccnc4)(c4ccc(Cl)cc4Cl)O3)cc2)CC1,Potency,astro,inactive
same,max response,[2],-5.89%
same,outcome,[3],inactive
CCN(CC)CCOc1ccc(Cc2ccccc2)cc1,Potency,astro,22.4 µM (active)
O=C(NOCC1CC1)c1ccc(F)c(F)c1Nc1ccc(I)cc1Cl,Potency,astro,2.51 µM (active)
COC(=O)C1=C(C)NC(C)=C(C(=O)OCCCN2CCC(c3ccccc3)(c3ccccc3)CC2)C1c1cccc([N+](=O)[O-])c1 (stereo not given),Potency,astro,17.8 µM (active)
same,"activity change, negative = inhibition",[4]; HiBiT,4.03%
same,"activity change, negative = inhibition",[4]; Viability,-24.5%
O=C1c2ccccc2-c2n[nH]c3cccc1c23,"activity, negative = cell killing",[1]; [7],-13.2%
same,Potency,[1]; tumour line D,12.6 µM (active)
same,Potency,astro,10 µM (active)
N=C(N=C(N)N)N1CCOCC1,"activity, negative = cell killing","[1]; at 21.2 µM (top of the series), tumour line B",4.28%
same,"activity, negative = cell killing","[1]; at 21.3 µM (top of the series), tumour line A",-14.6%
same,Potency,astro,inactive
Cc1cc(=O)c2c(O)c3c(O)cc(=O)c4c3c3c(cc(O)c1c23)C(C)(C)C=4O,Potency,astro,2.51 µM (active)
Cc1cc(O)c2c(c1)C(=O)c1cc(O)cc(O)c1C2=O,max response,[2],1.52% and -0.614%
